According to the supplement of paper PMC7858590:

The compounds below were run on human monocyte-derived macrophages (polarized) (assay: cell shape (eccentricity) Z-score vs DMSO control; higher = more elongated, M2-like morphology). Conditions: 5 µM; 24 h; macrophage state: M1-polarized (IFNg + TNFa), cytokines present during treatment.
Description: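 Primary-screen hits were rescreened on polarized hMDMs with the differentiating cytokines (IL-4 + IL-13 or IFNg + TNFa) kept in the medium during treatment with compound at 5 uM for 24 h. The eccentricity Z-score vs DMSO wells is averaged over experiments.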

Compared with `CCN1C[C@]2(COC)CC[C@H](OC)[C@]34C1[C@H]([C@H](OC)[C@H]23)[C@@]1(OC(C)=O)C[C@H](OC)[C@]2(O)C[C@@H]4[C@@H]1[C@H]2OC(=O)c1ccc(OC)cc1`, `CCNC(=O)C[C@@H]1N=C(c2ccc(Cl)cc2)c2cc(OC)ccc2-n2c(C)nnc21` is higher in “cell shape (Z-score)” value: -6.97 for the first, -4.48 for the second.

First: CCCN(CCC)C1CCc2cccc(O)c2C1 (stereo not drawn)
Second: Clc1ccc(C2=CCCC3CCC2N3)cn1 (stereo not drawn)
The “cell shape (Z-score)” value of the first is lower: -3.43 for the first, 9.06 for the second.

`C=C(C)[C@@H]1[C@H]2OC(=O)[C@@H]1[C@]1(O)C[C@H]3O[C@]34C(=O)O[C@H]2[C@]14C` was tested, and the “cell shape (Z-score)” value was 0.251.

Same assay, conditions: 5 µM; 24 h; macrophage state: M2-polarized (IL-4 + IL-13), cytokines present during treatment

First: CC(=O)O[C@H]1CC[C@@]2(C)[C@H](CC[C@@H]3[C@@H]2CC[C@]2(C)[C@@H](C4=CC(=O)OC4)[C@@H](OC(C)=O)C[C@]32O)C1
Second: CCCC[C@@H](C)[C@@H](OC(=O)C[C@@H](CC(=O)O)C(=O)O)[C@H](C[C@@H](C)C[C@H](O)CCCC[C@@H](O)C[C@H](O)[C@H](C)N)OC(=O)C[C@@H](CC(=O)O)C(=O)O
The “cell shape (Z-score)” value of the first is lower: -23.5 for the first, 2.12 for the second.

For `Fc1ccc(C(OCCN2CCN(C/C=C/c3ccccc3)CC2)c2ccc(F)cc2)cc1`, the “cell shape (Z-score)” value was -8.38.
